Activity calls are given as the source filed them. Rule for the calls, unless noted: active = hit-call score of the fitted dose curve at least 0.9, where 1 is the maximum; inactive = score below 0.9.
How the values were obtained:
[1] = read-out: Protein phosphatase 2A (PPP2R4), PTPA (gene 5524); assay: LTEA_HepaRG_PPP2R4: Life Technologies and Expression Analysis (LTEA) Assay for Protein phosphatase 2A (PPP2R4) using HepaRG (AID 2283522); details: mRNA level, 48 h; actives raise or lower the signal
In short: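 Expression was quantified by Fluidigm qRT-PCR normalised to three housekeeping genes after 48 h treatment. Human HepaRG cells received an 8-point series from 100 µM downward by half-logs, in duplicate with 0.5% DMSO vehicle and 1 mM phenobarbital as induction control.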

[2] = read-out: Phosphatase and tensin (PTEN), PTEN (gene 5728); assay: LTEA_HepaRG_PTEN: Life Technologies and Expression Analysis (LTEA) Assay for Phosphatase and tensin (PTEN) using HepaRG (AID 2283523); details: mRNA level, 48 h; actives raise or lower the signal
In short: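 Expression of PTEN is quantified in the human liver line HepaRG following two days of dosing (top concentration 100 uM, half-log dilutions, 0.5% DMSO). Values derive from bidirectional curve fitting relative to DMSO controls.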

[3] = read-out: solute carrier (SLC22A1), SLC22A1 (gene 6580); assay: LTEA_HepaRG_SLC22A1: Life Technologies and Expression Analysis (LTEA) Assay for solute carrier (SLC22A1) using HepaRG (AID 2283524); details: mRNA level, 48 h; actives raise or lower the signal;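 for AC50: differentiated human HepaRG liver cells in serum-free induction medium; TaqMan qRT-PCR normalized to ACTB GAPDH and POLR2A housekeeping genes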
In short: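 Transcript induction or suppression of SLC22A1 in human HepaRG cultures is scored after 48 h chemical treatment, with DMSO (0.5%) as baseline for bidirectional fitting. Concentrations span eight half-log points topping at 100 uM.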

[4] = read-out: Pyruvate Dehydrogenase Kinase 4 (PDK4), PDK4 (gene 5166); assay: LTEA_HepaRG_PDK4: Life Technologies and Expression Analysis (LTEA) Assay for Pyruvate Dehydrogenase Kinase 4 (PDK4) using HepaRG (AID 2283525); details: mRNA level, 48 h; actives raise or lower the signal
In short: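 Eight-point, half-log concentration series (max 100 uM, 0.5% DMSO) applied to differentiated HepaRG cells for 48 h in duplicate. Endpoint: PDK4 mRNA induction or repression by qRT-PCR against DMSO baseline.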

[5] = read-out: NAD(P)H dehydrogenase [quinone] 1 (NQO1), NQO1 (gene 1728); assay: LTEA_HepaRG_NQO1: Life Technologies and Expression Analysis (LTEA) Assay for NAD(P)H dehydrogenase [quinone] 1 (NQO1) using HepaRG (AID 2283526); details: mRNA level, 48 h; actives raise or lower the signal
In short: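 NQO1 transcript induction or loss measured by TaqMan qRT-PCR, referenced to three housekeeping genes and fitted bidirectionally against 0.5% DMSO. HepaRG cultures exposed 48 h, duplicate, eight-point half-log series, top 100 uM.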

[6] = read-out: Nuclear factor erythroid 2-related factor 2 (Homo sapiens) (UniProt Q16236); assay: LTEA_HepaRG_NFE2L2: Life Technologies and Expression Analysis (LTEA) Assay for Nuclear factor erythroid 2-related factor 2 (NFE2L2) Transcription Factor using HepaRG (AID 2283527); details: mRNA level, 48 h; actives raise or lower the signal;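 note: TaqMan qRT-PCR transcript level normalised to ACTB GAPDH and POLR2A housekeeping genes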
In short: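 Human liver HepaRG line treated in duplicate for 48 h with an eight-point series topping at 100 uM. Gene expression of NFE2L2 by qRT-PCR, bidirectionally fitted against the vehicle control.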

[7] = read-out: succinate dehydrogenase complex iron sulfur subunit B (SDHB), SDHB (gene 6390); assay: LTEA_HepaRG_SDHB: Life Technologies and Expression Analysis (LTEA) Assay for succinate dehydrogenase complex iron sulfur subunit B (SDHB) using HepaRG (AID 2283528); details: mRNA level, 48 h; actives raise or lower the signal
In short: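 Readout is SDHB transcript level by qRT-PCR, normalised to three housekeeping genes and fitted bidirectionally against 0.5% DMSO vehicle. Human HepaRG cells were treated for 48 h at up to 100 uM.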

[8] = read-out: Signal transducer and activator of transcription 3 (Homo sapiens) (UniProt P40763); assay: LTEA_HepaRG_STAT3: Life Technologies and Expression Analysis (LTEA) Assay for Signal transducer and activator of transcription (STAT3) using HepaRG (AID 2283529); details: mRNA level, 48 h; actives raise or lower the signal
In short: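 In this transcriptional endpoint, HepaRG cultures receive test chemicals at up to 100 uM for 48 h, tested in duplicate. STAT3 mRNA is normalized to ACTB, GAPDH and POLR2A.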

[9] = read-out: solute carrier (SLCO1B1), SLCO1B1 (gene 10599); assay: LTEA_HepaRG_SLCO1B1: Life Technologies and Expression Analysis (LTEA) Assay for solute carrier (SLCO1B1) using HepaRG (AID 2283530); details: mRNA level, 48 h; actives raise or lower the signal
In short: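 Human HepaRG cultures treated for 48 h with an eight-concentration half-log series topping at 100 uM; SLCO1B1 measured by qRT-PCR and fitted bidirectionally relative to DMSO.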

[10] = read-out: sulfotransferase 2A1 (SULT2A1), SULT2A1 (gene 6822); assay: LTEA_HepaRG_SULT2A1: Life Technologies and Expression Analysis (LTEA) Assay for sulfotransferase 2A1 (SULT2A1) using HepaRG (AID 2283531); details: mRNA level, 48 h; actives raise or lower the signal
In short: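 Gene-expression endpoint in a human liver cell line: SULT2A1 mRNA change after 48 h chemical treatment, curves fitted in both directions relative to 0.5% DMSO vehicle. Concentrations spanned eight half-log steps from 100 uM.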

[11] = read-out: Transforming Growth Factor (TGFA), TGFA (gene 7039); assay: LTEA_HepaRG_TGFA: Life Technologies and Expression Analysis (LTEA) Assay for Transforming Growth Factor (TGFA) using HepaRG (AID 2283532); details: mRNA level, 48 h; actives raise or lower the signal
In short: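 Gene expression of TGFA was quantified by qRT-PCR after human HepaRG cells were treated for 48 h with test chemicals (eight concentrations, highest 100 uM, 0.5% DMSO). Activity in either direction was fitted relative to DMSO.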

[12] = read-out: Transforming Growth Factor (TGFB1), TGFB1 (gene 7040); assay: LTEA_HepaRG_TGFB1: Life Technologies and Expression Analysis (LTEA) Assay for Transforming Growth Factor (TGFB1) Transporter using HepaRG (AID 2283533); details: mRNA level, 48 h; actives raise or lower the signal
In short: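 Eight-point concentration-response (max 100 uM, half-log) in HepaRG under serum-free induction conditions, 48 h. TGFB1 mRNA by qRT-PCR, housekeeping-normalized.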

[13] = read-out: TIMP1, TIMP1 (gene 7076); assay: LTEA_HepaRG_TIMP1: Life Technologies and Expression Analysis (LTEA) Assay for TIMP1 using HepaRG (AID 2283534); details: mRNA level, 48 h; actives raise or lower the signal;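 note: TaqMan qRT-PCR signal normalized to ACTB GAPDH and POLR2A housekeeping genes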
In short: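 TIMP1 induction or repression in HepaRG cells after 48 h chemical exposure (eight concentrations, highest 100 uM), assessed by normalized qRT-PCR with bidirectional fitting to DMSO controls.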

[14] = read-out: Tumor necrosis factor receptor 1 (TNFRSF1A), TNFRSF1A (gene 7132); assay: LTEA_HepaRG_TNFRSF1A: Life Technologies and Expression Analysis (LTEA) Assay for Tumor necrosis factor receptor 1 (TNFRSF1A) using HepaRG (AID 2283535); details: mRNA level, 48 h; actives raise or lower the signal
In short: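 Assay uses 48 h chemical treatment of differentiated HepaRG monolayers, tested in duplicate at eight concentrations from 100 uM downward in 0.5% DMSO. mRNA is normalized to ACTB, GAPDH and POLR2A, with induction or suppression fitted relative to vehicle.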

[15] = read-out: Thyroid Hormone Responsive (THRSP), THRSP (gene 7069); assay: LTEA_HepaRG_THRSP: Life Technologies and Expression Analysis (LTEA) Assay for Thyroid Hormone Responsive (THRSP) using HepaRG (AID 2283536); details: mRNA level, 48 h; actives raise or lower the signal
In short: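 Cell model: human HepaRG, approx. 100,000 cells/well, 0.5% DMSO vehicle. Exposure lasts 48 h; phenobarbital 1 mM serves as induction positive control. Gene expression is measured by qRT-PCR against three endogenous control genes.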

[16] = read-out: UDP glucuronosyltransferase (UGT1A1), UGT1A1 (gene 54658); assay: LTEA_HepaRG_UGT1A1: Life Technologies and Expression Analysis (LTEA) Assay for UDP glucuronosyltransferase (UGT1A1) using HepaRG (AID 2283538); details: mRNA level, 48 h; actives raise or lower the signal
In short: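 UGT1A1 transcript level, measured by qRT-PCR with three housekeeping genes for normalization, after 48 h treatment of human HepaRG cells (0.5% DMSO, duplicates, up to 100 uM, half-log steps, 8 points). Curves fit both directions against DMSO baseline.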

[17] = read-out: UDP glucuronosyltransferase (UGT1A6), UGT1A6 (gene 54578); assay: LTEA_HepaRG_UGT1A6: Life Technologies and Expression Analysis (LTEA) Assay for UDP glucuronosyltransferase (UGT1A6) using HepaRG (AID 2283539); details: mRNA level, 48 h; actives raise or lower the signal
In short: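 Measures mRNA change in HepaRG hepatic cells exposed 48 h to chemicals (eight-point, maximum 100 uM, 0.5% DMSO vehicle) in serum-free induction medium. Expression normalized to endogenous controls; DMSO served as negative control and baseline.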

[18] = read-out: X-box binding protein 1 (XBP1), XBP1 (gene 7494); assay: LTEA_HepaRG_XBP1: Life Technologies and Expression Analysis (LTEA) Assay for X-box binding protein 1 (XBP1) using HepaRG (AID 2283540); details: mRNA level, 48 h; actives raise or lower the signal
In short: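 Eight concentrations (half-log, highest 100 uM, 0.5% DMSO) tested in duplicate on HepaRG cells over 48 h in serum-free induction medium; qRT-PCR of XBP1 normalised to ACTB, GAPDH, POLR2A.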

[19] = LTEA_HepaRG_LDH_cytotoxicity: Cytotoxicity Assessment in the Life Technologies and Expression Analysis (LTEA) Assay (AID 2283563; active = hit-call score of the fitted dose curve at least 0.9, where 1 is the maximum)
In short: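 Spent-medium LDH after 48 h chemical exposure of HepaRG cells in serum-free induction medium; eight concentrations, half-log dilutions from 100 uM, duplicate wells, fitted upward relative to 0.5% DMSO.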

Chain of Nuclear factor erythroid 2-related factor 2 (Homo sapiens) (Q16236 whole entry, looked up): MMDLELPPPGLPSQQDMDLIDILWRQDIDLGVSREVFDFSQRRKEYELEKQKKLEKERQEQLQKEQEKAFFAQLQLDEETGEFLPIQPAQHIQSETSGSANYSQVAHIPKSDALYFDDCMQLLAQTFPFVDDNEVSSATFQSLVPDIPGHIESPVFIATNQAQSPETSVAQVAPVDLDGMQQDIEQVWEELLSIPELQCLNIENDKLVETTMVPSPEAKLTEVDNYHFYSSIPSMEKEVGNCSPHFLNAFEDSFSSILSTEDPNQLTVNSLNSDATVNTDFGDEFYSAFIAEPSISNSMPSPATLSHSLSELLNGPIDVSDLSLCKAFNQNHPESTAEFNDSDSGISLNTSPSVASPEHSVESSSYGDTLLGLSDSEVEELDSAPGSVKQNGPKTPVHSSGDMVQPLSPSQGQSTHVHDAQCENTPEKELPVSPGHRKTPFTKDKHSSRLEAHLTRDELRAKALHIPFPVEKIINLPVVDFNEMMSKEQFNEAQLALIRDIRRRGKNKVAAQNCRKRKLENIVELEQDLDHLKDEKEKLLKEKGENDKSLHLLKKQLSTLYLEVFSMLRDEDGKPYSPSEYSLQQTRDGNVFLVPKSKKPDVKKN
Chain of Signal transducer and activator of transcription 3 (Homo sapiens) (P40763 whole entry, looked up): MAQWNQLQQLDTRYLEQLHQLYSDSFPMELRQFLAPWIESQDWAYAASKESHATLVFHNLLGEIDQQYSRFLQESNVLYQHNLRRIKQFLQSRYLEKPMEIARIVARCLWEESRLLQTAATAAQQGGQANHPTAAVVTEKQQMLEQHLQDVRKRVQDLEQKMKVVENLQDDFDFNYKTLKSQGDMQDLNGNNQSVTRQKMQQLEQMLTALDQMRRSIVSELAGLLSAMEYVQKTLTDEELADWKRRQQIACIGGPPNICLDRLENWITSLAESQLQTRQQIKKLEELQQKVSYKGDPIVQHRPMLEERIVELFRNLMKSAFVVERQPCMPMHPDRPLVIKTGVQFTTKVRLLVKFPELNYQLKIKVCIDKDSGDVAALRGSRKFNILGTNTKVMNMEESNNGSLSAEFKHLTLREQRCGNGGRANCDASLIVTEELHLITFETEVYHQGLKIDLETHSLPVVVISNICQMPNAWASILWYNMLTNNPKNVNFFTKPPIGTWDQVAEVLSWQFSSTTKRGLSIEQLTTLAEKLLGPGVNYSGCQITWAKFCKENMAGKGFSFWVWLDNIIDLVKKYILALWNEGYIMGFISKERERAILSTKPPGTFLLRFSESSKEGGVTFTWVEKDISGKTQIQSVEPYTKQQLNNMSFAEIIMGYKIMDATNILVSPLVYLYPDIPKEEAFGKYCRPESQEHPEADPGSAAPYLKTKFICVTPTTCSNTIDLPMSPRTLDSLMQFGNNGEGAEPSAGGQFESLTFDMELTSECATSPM

Question: With `O=C(O)COc1nc(Cl)c(Cl)cc1Cl` as the compound, how does the outcome [1] read?
Answer: inactive

Question: And the outcome [2]?
Answer: inactive

Question: And the outcome [3]?
Answer: inactive

Question: What about the AC50 [4] of the same compound?
Answer: 51 µM (active)

Question: And the outcome [5]?
Answer: inactive

Question: And the outcome [6]?
Answer: inactive

Question: What about the outcome [7] of the same compound?
Answer: inactive

Question: What about the outcome [8] of the same compound?
Answer: inactive

Question: What about the outcome [9] of the same compound?
Answer: inactive

Question: And the outcome [10]?
Answer: inactive

Question: What about the outcome [11] of the same compound?
Answer: inactive

Question: And the outcome [12]?
Answer: inactive

Question: And the outcome [13]?
Answer: inactive

Question: And the outcome [14]?
Answer: inactive

Question: And the outcome [15]?
Answer: inactive

Question: And the outcome [16]?
Answer: inactive

Question: What about the outcome [17] of the same compound?
Answer: inactive

Question: And the outcome [18]?
Answer: inactive

Question: With `COC(=O)C=C(C)OP(=O)(OC)OC` as the compound, how does the outcome [1] read?
Answer: inactive

Question: What about the outcome [2] of the same compound?
Answer: inactive

Question: What about the outcome [3] of the same compound?
Answer: inactive

Question: What about the outcome [4] of the same compound?
Answer: inactive

Question: What about the outcome [5] of the same compound?
Answer: inactive

Question: And the outcome [6]?
Answer: inactive

Question: And the outcome [7]?
Answer: inactive

Question: And the outcome [8]?
Answer: inactive

Question: What about the outcome [9] of the same compound?
Answer: inactive

Question: What about the outcome [10] of the same compound?
Answer: inactive

Question: And the outcome [11]?
Answer: inactive

Question: What about the outcome [12] of the same compound?
Answer: inactive

Question: And the outcome [13]?
Answer: inactive

Question: What about the outcome [14] of the same compound?
Answer: inactive

Question: And the outcome [15]?
Answer: inactive

Question: What about the outcome [16] of the same compound?
Answer: inactive

Question: What about the outcome [17] of the same compound?
Answer: inactive

Question: And the outcome [18]?
Answer: inactive

Question: What about the outcome [19] of the same compound?
Answer: inactive

Question: Which results are given for `CC(C)Oc1cc(-n2nc(C(C)(C)C)oc2=O)c(Cl)cc1Cl`?
Answer: outcome [1]: inactive; outcome [2]: inactive; AC50 [3]: 42.8 µM (active); AC50 [4]: 11.6 µM (active); outcome [5]: inactive; outcome [6]: inactive; outcome [7]: inactive; outcome [8]: inactive; outcome [9]: inactive; AC50 [10]: 80.9 µM (active); outcome [11]: inactive; outcome [12]: inactive; outcome [13]: inactive; outcome [14]: inactive; AC50 [15]: 11.8 µM (active); AC50 [16]: 1.41 µM (active); AC50 [17]: 76.5 µM (active); outcome [18]: inactive

Question: With `COP(N)(=O)SC` (stereo unspecified) as the compound, how does the outcome [1] read?
Answer: inactive

Question: And the outcome [2]?
Answer: inactive

Question: And the outcome [3]?
Answer: inactive

Question: What about the outcome [4] of the same compound?
Answer: inactive

Question: And the outcome [5]?
Answer: inactive

Question: And the outcome [6]?
Answer: inactive

Question: What about the outcome [7] of the same compound?
Answer: inactive

Question: What about the outcome [8] of the same compound?
Answer: inactive

Question: And the outcome [9]?
Answer: inactive

Question: What about the outcome [10] of the same compound?
Answer: inactive

Question: And the outcome [11]?
Answer: inactive

Question: And the outcome [12]?
Answer: inactive

Question: And the outcome [13]?
Answer: inactive

Question: And the outcome [14]?
Answer: inactive

Question: And the outcome [15]?
Answer: inactive

Question: And the outcome [16]?
Answer: inactive

Question: What about the outcome [17] of the same compound?
Answer: inactive

Question: What about the outcome [18] of the same compound?
Answer: inactive

Question: Which results are given for `CC(C)C1(C)N=C(c2nc3ccccc3cc2C(=O)O)NC1=O` (stereo unspecified)?
Answer: outcome [1]: inactive; outcome [2]: inactive; outcome [3]: inactive; outcome [4]: inactive; outcome [5]: inactive; outcome [6]: inactive; outcome [7]: inactive; outcome [8]: inactive; outcome [9]: inactive; outcome [10]: inactive; outcome [11]: inactive; outcome [12]: inactive; outcome [13]: inactive; outcome [14]: inactive; outcome [15]: inactive; outcome [16]: inactive; outcome [17]: inactive; outcome [18]: inactive

From PubChem BioAssay (EPA / NIEHS)
